Experimental findings from PubChem BioAssay are described below.

The nature of assay [1]: P. berghei load reduction in hepatocytes – cell-based, HepG2, luciferase luminescence, HepG2 viability, primary screen (AID 624349; in the data active means parasite load remaining mostly below about 12%, no sharp cut-off; inactive means mostly above about 10%;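 further: 100% = mean of DMSO negative control wells on the same plate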). The conditions noted are these: P. berghei liver stage in HepG2, luciferase luminescence, concentration not given here; parasite load remaining: stronger effect = lower value; viability: measured here: HepG2 viability without parasites.
Assay [2] in a line: signal quenchers or enhancers, Cy5 substrate/SSB – biochemical, NIH Clinical Collection, E. coli SSB, artefact control for HCV NS3 helicase inhibitor project (AID 743268; call rule not given here). As to conditions: Cy5-oligo bound E. coli SSB, fluorescence interference.
For assay [3], the system named is Hepatitis C virus NS3 helicase. Briefly: blockers of NS3h binding to DNA – biochemical, fluorescence polarization, NIH Clinical Collection, primary screen (AID 743270; call rule not given here). The conditions noted are these: NS3 helicase binding to Cy5-dT15 DNA, stronger effect = higher value, concentration not given here. For orientation: Fluorescence polarisation rises when a labelled molecule tumbles more slowly, as on binding a larger partner.

Assay [4] has as its target Single-stranded DNA-binding protein (Escherichia coli (strain K12)) (UniProt P0AGE0). Briefly: SSB-ssDNA binding inhibitors – biochemical, fluorescence polarization, NIH Clinical Collection, counter-screen for HCV NS3 helicase inhibitor project (AID 743271; in the data active means inhibition above about 28%). As to conditions: E. coli SSB-DNA binding, stronger effect = higher value, concentration not given here.
Assay [5] can be described thus: compounds distorting NS3 helicase fluorescence signal – biochemical, NIH Clinical Collection, artefact control for HCV NS3 helicase inhibitor project (AID 743272; call rule not given here;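 further: HCV NS3 helicase with a Cy5 labelled single stranded DNA probe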). As to conditions: fluorescence interference counterscreen, HCV NS3 helicase assay; stronger effect = lower value. On the technique in general: A counterscreen serves to expose hits that act by an unwanted route or on another target.

Assay [6] has as its system Neuropilin-2 / VEGF-C interaction (human). Nature of the assay: small molecules blocking Neuropilin-2/VEGF-C interaction – biochemical, microplate binding format, z-score (AID 743281; call rule not given here). As to conditions: microplate NRP2/VEGF-C binding assay; stronger effect = lower value.
Assay [7] is described as follows: modulation of C. elegans fzo-1 (AID 1259413; call rule not given here;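 further: fzo-1 mutant C. elegans worms in liquid wells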). The conditions noted are these: C. elegans fzo-1 modulator screen, mean read-out; stronger effect = higher value.
Assay [8] can be described thus: viability loss with induced miR-34 in A549 – imaging, A549 dox-inducible miR-34, nuclei and caspase counts, primary screen (AID 1347080;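 active means compounds whose cell count with miR-34 switched on is under 0.7 times the count with it off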). The conditions noted are these: A549 miR-34 inducible, Hoechst nuclei count, 48 h.
Assay [9] deals with F380Y. Briefly: BK channel mutant inhibitors and activators – cell-based, U2OS BacMam, thallium flux, beta subunits, selectivity assay, profiling panel (AID 1259406).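 Further: initial slope of Thallos dye fluorescence rise after thallium is added; log ratio against the mean of 0.3% DMSO vehicle wells on the same plate.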 As to conditions: U2OS BacMam BK variants, at 30 µM.
For assay [10], the system named is F380Y/beta1. Described as above. The conditions noted are these: U2OS BacMam BK variants, at 30 µM.
For assay [11], the system named is F380Y/beta2Delta. The description is as above. The conditions noted are these: U2OS BacMam BK variants, at 30 µM.
In assay [12] the test system is F380Y/beta4. Described as above. As to conditions: U2OS BacMam BK variants, at 30 µM.
Assay [13] addresses Calcium-activated potassium channel subunit alpha-1 (Homo sapiens) + Leucine-rich repeat-containing protein 26 (Homo sapiens) (UniProt Q12791+Q2I0M4). The description is as above. The conditions noted are these: U2OS BacMam BK variants, F380Y/Slo1WT/gamma1, at 30 µM.
The subject of assay [14] is R275C. The assay is described as above. The conditions noted are these: U2OS BacMam BK variants, at 30 µM.
The subject of assay [15] is R275C/beta1. The assay is described as above. As to conditions: U2OS BacMam BK variants, at 30 µM.
The subject of assay [16] is R275C/beta2Delta. The description is as above. As to conditions: U2OS BacMam BK variants, at 30 µM.
Assay [17] concerns R275C/beta4. The assay is described as above. As to conditions: U2OS BacMam BK variants, at 30 µM.
Assay [18] deals with R275C/Slo1WT/beta2. The description is as above. As to conditions: U2OS BacMam BK variants, at 30 µM.
Assay [19] is described as follows: galactose survival enhancers in mitochondrial complex I cybrids – cell-based, galactose medium, ATP luminescence, primary screen (AID 1645843;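 active means z-score of at least 1.8 in each of two replicates, scored against plate mean and spread of sample wells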;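 further: positive z means more ATP and so rescue of galactose-driven cybrid death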). As to conditions: complex I mutant cybrid cells, 72 h, stronger effect = higher value.
Assay [20] in a line: MELAS cybrid and Rieske KO viability enhancers – cell-based, MELAS cybrids, Rieske KO mouse fibroblasts, CellTiter-Glo, primary screen (AID 1508586;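 active means mean z-score across replicates of 1.96 or higher in either the MELAS or the Rieske mutant cell line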;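 further: z relative to plate mean and SD of compound and empty wells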). The conditions noted are these: low glucose. Background: In ATP-based viability assays light output follows the ATP content of the culture.
[21] abbreviates: stronger effect = lower value, cell number ratio, induced over uninduced.
[22] abbreviates: measured here: relative caspase fold change +Dox/-Dox.
The mark [23] stands for this setting: measured here: total cells with miR-34 induction, stronger effect = lower value.
Where [24] appears, read: measured here: total cells without miR-34 induction.

Molecules are shown by their SMILES. Values joined by “and” are separate entries in the source; they are usually repeats but may differ in a detail not shown here. Identical values can stand only once. Active and inactive are the calls of the source.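 How the source made its calls, unless noted: active means thallium flux through the channel raised or lowered by more than 3 SD from vehicle-only wells, actives on both sides; inactive means the rest.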

Chain of Calcium-activated potassium channel subunit alpha-1 (Homo sapiens) + Leucine-rich repeat-containing protein 26 (Homo sapiens) (Q2I0M4 whole entry, looked up, one chain of several): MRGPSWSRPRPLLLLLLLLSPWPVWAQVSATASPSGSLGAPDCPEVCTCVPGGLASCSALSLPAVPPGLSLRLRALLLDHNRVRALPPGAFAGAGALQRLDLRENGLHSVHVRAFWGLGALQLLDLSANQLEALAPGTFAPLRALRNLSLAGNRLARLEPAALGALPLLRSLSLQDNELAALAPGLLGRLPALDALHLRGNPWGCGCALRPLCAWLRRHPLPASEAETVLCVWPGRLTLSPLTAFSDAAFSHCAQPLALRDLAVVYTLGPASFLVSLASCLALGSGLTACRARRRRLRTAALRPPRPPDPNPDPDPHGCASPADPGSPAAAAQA

Broadly, the viability is a read-out of living cells in per cent, often relative to untreated cells. As usually defined, the inhibition is the relative decrease from the control value, in per cent. `CN(C)[C@@H]1C(=O)C(C(=O)NCN2CCCC2)=C(O)[C@@]2(O)C(=O)C3=C(O)c4c(O)cccc4[C@@](C)(O)C3CC12` (stereo partly specified): the parasite load remaining in assay [1] is 77.2% (inactive) and 69.4% (inactive). In addition, the viability in assay [1] was 91.9% and 67.8%. The results for the fluorescence ratio in assay [2] and in assay [5] were 0.68 (active) and 0.76 (active), respectively. For the same compound, the inhibition in assay [3] was -3.71% (inactive); in assay [4], 45.3% (active). Moreover, in assay [6], the z-score is 0.267 (inactive). For the same compound, the mean signal in assay [7] was 213 (inactive). The fold change was 0.896 (inactive) in assay [8] (setting [21]) and 0.92 in [8] (setting [22]). The values for the cell count in assay [8] (setting [23]) and in assay [8] (setting [24]) were 9290 and 10400, respectively. Further, the log fold change Tl+ flux was -0.0801 (inactive) in assay [9]; -0.00765 (inactive) in assay [10]; -0.0371 (inactive) in [11]; -0.0313 (inactive) in assay [12]; 0.0591 (inactive) in [13]; 0 (inactive) in assay [14]. Besides, the log fold change Tl+ flux is -0.0252 (inactive) in assay [15], 0.0108 (inactive) in assay [16], -0.0407 (inactive) in assay [17] and 0.0233 (inactive) in assay [18].
As for `O=c1c(O[C@@H]2O[C@H](CO)[C@H](O)[C@H](O)[C@H]2O)c(-c2ccc(O)c(O)c2)oc2cc(O)cc(O)c12`, in [1], the parasite load remaining was 108% (inactive). The viability in assay [1] was found to be 61.9%. Also, the fluorescence ratio in [2] is 0.94 (inactive); in assay [5], 1 (inactive). The inhibition is 1.98% (inactive) in [3] and 15.3% (inactive) in [4]. Also, the z-score in assay [6] was -0.00792 (inactive). For the same compound, the mean signal in [7] was 249 (inactive). Also, the log fold change Tl+ flux in assay [9] is -0.00852 (inactive); in assay [10] it was -0.00723 (inactive); in assay [11], -0.0335 (inactive); in assay [12], -0.027 (inactive); in [13] it was -0.0251 (inactive); in [14] it was -0.00833 (inactive). Besides, the log fold change Tl+ flux is -0.0329 (inactive) in assay [15], 0.0189 (inactive) in assay [16], 0.0212 (inactive) in assay [17] and -0.0201 (inactive) in assay [18].
Regarding `CC(=O)CCCCn1cnc2c1c(=O)n(C)c(=O)n2C`, the parasite load remaining in [1] was 108% (inactive). In assay [1], the viability was 91.8%. Further, the fluorescence ratio in assay [2] is 1.04 (inactive); in assay [5] it was 0.95 (inactive). Besides, the inhibition in assay [3] was -0.4% (inactive); in [4], -0.1% (inactive). Also, the z-score in [6] is -1.78 (inactive); in [19], 0.63 (inactive). Also, the mean signal in assay [7] is 257 (inactive). Also, the fold change in assay [8] (setting [21]) was 0.919 (inactive); in assay [8] (setting [22]), 1.72. Also, the cell count in [8] (setting [23]) is 9610; in [8] (setting [24]), 10500. For the same compound, the log fold change Tl+ flux in assay [9] is -0.0664 (inactive); in assay [10], -0.015 (inactive); in [11] it was -0.0429 (inactive); in assay [12] it was -0.0419 (inactive); in assay [13] it was 0.0418 (inactive); in [14], -0.00612 (inactive). The log fold change Tl+ flux was -0.0249 (inactive) in [15], 0.0157 (inactive) in assay [16], -0.0496 (inactive) in assay [17] and -0.0588 (inactive) in assay [18].
In the case of `C=C1/C(=C\C=C2/CCC[C@]3(C)[C@@H]([C@H](C)/C=C/[C@@H](O)C4CC4)CC[C@@H]23)C[C@@H](O)C[C@@H]1O`, the parasite load remaining in assay [1] is 78.1% (inactive) and 40.9% (inactive). Also, the viability in assay [1] was 69.5% and 101%. Moreover, the fluorescence ratio is 0.98 (inactive) in assay [2] and 0.97 (inactive) in assay [5]. In addition, the inhibition was -1.98% (inactive) in [3] and 2.98% (inactive) in [4]. The fold change in assay [8] (setting [21]) was 1.11 (inactive) and 0.946 (inactive); in [8] (setting [22]), 1.34 and 1.48. The cell count in assay [8] (setting [23]) was 6690 and 9180; in [8] (setting [24]) it was 6000 and 9710. For the same compound, the z-score was 0.67 (inactive) and -0.148 (inactive) in [20] (MELAS cybrid survival, CellTiter-Glo 48 h, stronger effect = higher value); -0.0393 and -0.0428 in assay [20] (Rieske KO mouse fibroblast survival, CellTiter-Glo 72 h); -0.655 (inactive) and -0.545 (inactive) in assay [19]. Also, the log fold change Tl+ flux was 0.0327 (inactive) in [9]; 0.217 (active) in [10]; 0.0454 (inactive) in [11]; 0.0579 (inactive) in assay [12]; 0.0831 (inactive) in assay [13]; -0.0334 (inactive) in assay [14]. The log fold change Tl+ flux in [15] is 0.143 (active); in assay [16] it was -0.0353 (inactive); in assay [17], 0.0276 (inactive); in assay [18] it was 0.00965 (inactive).
